Records with an inconclusive call do not appear. Activity calls are given as the source filed them. Unless noted, calls come from the whole dose curve.

For assay [1], the target named is Parathyroid hormone/parathyroid hormone-related peptide receptor (Homo sapiens) (UniProt Q03431). The experiment in a line: qHTS for PTHR1 Agonists: Optimization Screen against the NCGC LOPAC library (AID 1347079; active = well fitted activation curve with a large enough effect;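 note: GloSensor cAMP luminescence in HEK-293 GP2 cells expressing human PTHR1 with IBMX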; note: potency is the fitted concentration of half-maximal effect). The essentials:
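Signal increase flags agonism. GP2 cells, derived from HEK-293, express human PTHR1 and a GloSensor cAMP construct.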
A general note: Quantitative high-throughput screening tests each substance at several concentrations.

Assay [2] is described as follows: qHTS for Inhibitors of the Functional Ribonucleoprotein Complex (vRNP) of Lassa (LASV) Arenavirus: LASV Primary Screen - GLuc reporter signal (AID 1347082; calls by dose curve; tested in HEK293 reporter line; note: series mostly up to about 57 µM; nearly all actives have a fitted effect of over 60% in size).
The nature of assay [3]: qHTS for Inhibitors of the Functional Ribonucleoprotein Complex (vRNP) of Lassa (LASV) Arenavirus: Viability assay - alamar blue signal for LASV Primary Screen (AID 1347083; calls by dose curve; tested in HEK293 reporter line; note: series mostly up to about 57 µM; nearly all actives have a fitted effect of over 80% in size).
Assay [4] can be described thus: qHTS for Inhibitors of the Functional Ribonucleoprotein Complex (vRNP) of Lymphocytic Choriomeningitis Arenaviruses (LCMV): Viability assay - alamar blue signal for LCMV Primary Screen (AID 1347085; calls by dose curve; tested in HEK293 reporter line; note: series mostly up to about 57 µM; nearly all actives have a fitted effect of over 80% in size).
In assay [5] the target is Nucleoprotein (Lymphocytic choriomeningitis virus (strain Armstrong)) (UniProt P09992). As to the kind of experiment: qHTS for Inhibitors of the Functional Ribonucleoprotein Complex (vRNP) of Lymphocytic Choriomeningitis Arenaviruses (LCMV): LCMV Primary Screen - GLuc reporter signal (AID 1347086). Note: series mostly up to about 57 µM; nearly all actives have a fitted effect of over 70% in size.
Chain of Nucleoprotein (Lymphocytic choriomeningitis virus (strain Armstrong)) (P09992 whole entry, looked up): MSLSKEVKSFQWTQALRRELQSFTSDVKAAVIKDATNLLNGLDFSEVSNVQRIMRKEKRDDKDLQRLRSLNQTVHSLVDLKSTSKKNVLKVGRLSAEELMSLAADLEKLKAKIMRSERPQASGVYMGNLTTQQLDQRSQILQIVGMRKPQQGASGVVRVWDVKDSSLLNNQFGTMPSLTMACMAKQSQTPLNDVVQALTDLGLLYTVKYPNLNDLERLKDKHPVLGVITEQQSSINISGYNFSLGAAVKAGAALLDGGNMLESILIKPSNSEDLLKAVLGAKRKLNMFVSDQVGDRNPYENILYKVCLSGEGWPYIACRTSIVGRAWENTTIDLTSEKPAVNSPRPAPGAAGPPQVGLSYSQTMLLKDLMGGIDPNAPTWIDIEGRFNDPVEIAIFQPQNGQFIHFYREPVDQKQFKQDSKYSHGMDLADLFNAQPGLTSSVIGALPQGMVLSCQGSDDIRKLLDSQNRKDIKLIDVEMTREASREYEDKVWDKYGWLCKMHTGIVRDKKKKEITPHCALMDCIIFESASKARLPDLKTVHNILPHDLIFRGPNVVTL

Chain of Parathyroid hormone/parathyroid hormone-related peptide receptor (Homo sapiens) (Q03431 whole entry, looked up): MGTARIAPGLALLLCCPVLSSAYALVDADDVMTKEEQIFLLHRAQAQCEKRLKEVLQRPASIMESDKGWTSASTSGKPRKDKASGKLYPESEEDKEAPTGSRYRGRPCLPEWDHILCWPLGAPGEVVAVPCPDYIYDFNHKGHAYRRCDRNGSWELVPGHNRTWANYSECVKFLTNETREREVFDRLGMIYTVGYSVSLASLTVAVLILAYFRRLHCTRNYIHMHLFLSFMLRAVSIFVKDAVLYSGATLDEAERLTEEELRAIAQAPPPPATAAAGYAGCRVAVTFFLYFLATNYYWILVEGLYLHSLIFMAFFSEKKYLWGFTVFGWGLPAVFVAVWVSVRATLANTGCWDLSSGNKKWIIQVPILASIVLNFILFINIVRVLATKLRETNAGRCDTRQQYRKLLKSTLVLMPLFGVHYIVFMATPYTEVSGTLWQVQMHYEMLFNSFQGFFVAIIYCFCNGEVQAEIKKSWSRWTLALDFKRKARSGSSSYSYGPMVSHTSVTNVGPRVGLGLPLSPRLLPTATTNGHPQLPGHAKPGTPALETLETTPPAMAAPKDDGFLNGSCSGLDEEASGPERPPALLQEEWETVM

Turning to `Clc1ccc(N2CC3CCC(C2)N3)nn1`, the Potency result in assay [1], in assay [2], in assay [3], in assay [4] and in assay [5] was “inactive” throughout.
Regarding `Cc1[nH]c2ccc(O)cc2c1CCN`, the Potency result in assay [1], in assay [2], in assay [3], in assay [4] and in assay [5] was “inactive” each time.
Turning to `NC(CCCCCP(=O)(O)O)C(=O)O` (stereo not given), the Potency result in assay [1], in assay [2], in assay [3], in assay [4] and in assay [5] was “inactive” each time.
Consider `CCCN(CCC)C1Cc2cc(OC)c(OC)cc2C1`, for which the Potency entry in assay [1], in assay [2], in assay [3], in assay [4] and in assay [5] was “inactive” throughout.
With `C[N+]1(C)C2CCC1CC(OC(=O)c1c[nH]c3ccccc13)C2` (stereo not given), the Potency result in assay [1], in assay [2], in assay [3], in assay [4] and in assay [5] was “inactive” in each case.
`CCCN(CCC)CCc1c[nH]c2ccc(C(N)=O)cc12`: the Potency result in assay [1], in assay [2], in assay [3], in assay [4] and in assay [5] was “inactive” throughout.
On to `C#CCN[C@H](C)Cc1ccccc1`, for which the Potency entry in assay [1], in assay [2], in assay [3], in assay [4] and in assay [5] was “inactive” throughout.
For the compound `CCCN(CCC)[C@@H]1CCc2cccc(O)c2C1`, the Potency result in assay [1], in assay [2], in assay [3], in assay [4] and in assay [5] was “inactive” each time.
Regarding `COc1ccc2[nH]c3c(c2c1)CCNC3`, the Potency result in assay [1], in assay [2], in assay [3], in assay [4] and in assay [5] was “inactive” in each case.
For the compound `Nc1ccc(CCN2CCN(c3cccc(C(F)(F)F)c3)CC2)cc1`, the Potency entry in assay [1], in assay [2], in assay [3], in assay [4] and in assay [5] was “inactive” in each case.
Take `O=c1c2ccccc2[se]n1-c1ccccc1`: the Potency result in assay [1], in assay [2], in assay [3], in assay [4] and in assay [5] was “inactive” throughout.
For the compound `C[C@@H]1O[C@H](C[N+](C)(C)C)CS1`, the Potency entry in assay [1], in assay [2], in assay [3], in assay [4] and in assay [5] was “inactive” each time.
As for `NCCc1c[nH]c2ccc(C(N)=O)cc12`, the Potency entry in assay [1], in assay [2], in assay [3], in assay [4] and in assay [5] was “inactive” each time.
Take `NC(Cc1cc(O)c(O)cc1O)C(=O)O` (stereo not given): the Potency result in assay [1], in assay [2], in assay [3], in assay [4] and in assay [5] was “inactive” in each case.
With `C[N+](C)(C)CCOC(=O)CBr`, the Potency result in assay [1], in assay [2], in assay [3], in assay [4] and in assay [5] was “inactive” in each case.
Consider `CC(N)[C@H](O)c1ccc(O)c(O)c1` (stereo not given in full), for which the Potency entry in assay [1], in assay [2], in assay [3], in assay [4] and in assay [5] was “inactive” in each case.
For the compound `O=[N+]([O-])c1cc(O)c(O)c([N+](=O)[O-])c1`, the Potency result in assay [1], in assay [2], in assay [3], in assay [4] and in assay [5] was “inactive” each time.
As for `CN1C2CCC1CC(OC(c1ccccc1)c1ccccc1N)C2` (stereo not given), the Potency result in assay [1], in assay [2], in assay [3], in assay [4] and in assay [5] was “inactive” in each case.
With `CC(C)(O)[C@@H]1C2OC(=O)[C@@H]1[C@]1(O)C[C@H]3O[C@]34C(=O)O[C@H]2[C@]14C` (tested in a mixture with another compound), the Potency result in assay [1], in assay [2], in assay [3], in assay [4] and in assay [5] was “inactive” in each case.
Take `NC(=O)CI`: the Potency entry in assay [1], in assay [2], in assay [3], in assay [4] and in assay [5] was “inactive” each time.
On to `C[Se]C[C@H](N)C(=O)O`, for which the Potency result in assay [1], in assay [2], in assay [3], in assay [4] and in assay [5] was “inactive” throughout.
For the compound `CN1CCC(c2c[nH]c3ccc(O)cc23)CC1`, the Potency result in assay [1], in assay [2], in assay [3], in assay [4] and in assay [5] was “inactive” each time.
As to `Cc1cc([C@@H]2CCCN2C)on1`, the Potency entry in assay [1], in assay [2], in assay [3], in assay [4] and in assay [5] was “inactive” throughout.
With `CC(Cc1ccc(OCC(=O)O)cc1)NCC(O)c1cccc(Cl)c1` (stereo not given), the Potency entry in assay [1], in assay [2], in assay [3], in assay [4] and in assay [5] was “inactive” in each case.
With `O=S1(=O)N(CCN2CC=C(c3c[nH]c4cc(F)ccc34)CC2)c2cccc3c2N1CCC3`, the Potency result in assay [1], in assay [2], in assay [3], in assay [4] and in assay [5] was “inactive” each time.
For the compound `C=CCN1CCc2cccc3c2[C@H]1Cc1ccc(O)c(O)c1-3`, the Potency entry in assay [1], in assay [2], in assay [3], in assay [4] and in assay [5] was “inactive” throughout.
As to `CC(=O)OCC1=C(C(=O)O)N2C(=O)[C@@H](NC(=O)CCC[C@@H](N)C(=O)O)[C@H]2SC1`, the Potency result in assay [1], in assay [2], in assay [3], in assay [4] and in assay [5] was “inactive” each time.
On to `NCC(CP(=O)(O)O)c1ccc(Cl)cc1` (stereo not given), for which the Potency in assay [1] is 18.9 µM (active). Further, the Potency result in assay [2], in assay [3], in assay [4] and in assay [5] was “inactive” each time.
Turning to `COc1ccc(CNC(=O)/C=C/c2ccc3[nH]cc(CCN(C)C)c3c2)cc1`, the Potency result in assay [1], in assay [2], in assay [3], in assay [4] and in assay [5] was “inactive” throughout.
Consider `NCCCP(=O)(O)O`, for which the Potency entry in assay [1], in assay [2], in assay [3], in assay [4] and in assay [5] was “inactive” in each case.
On to `Cc1sc2ccccc2c1CC1=NCCN1`, for which the Potency entry in assay [1], in assay [2], in assay [3], in assay [4] and in assay [5] was “inactive” throughout.
Consider `NC(C(=O)O)c1cc(=O)[nH]o1` (stereo not given), for which the Potency entry in assay [1], in assay [2], in assay [3], in assay [4] and in assay [5] was “inactive” throughout.
Turning to `C=CCN1CCC23c4c5ccc(O)c4O[C@H]2C(=O)CC[C@@]3(O)C1C5` (stereo not given in full), the Potency result in assay [1], in assay [2], in assay [3], in assay [4] and in assay [5] was “inactive” each time.
Consider `CCCN(CCC)CCc1ccc(O)c(O)c1`, for which the Potency result in assay [1], in assay [2], in assay [3], in assay [4] and in assay [5] was “inactive” in each case.

Source of the values: PubChem BioAssay (NCATS).
